Assay results as given in PubChem BioAssay AID1135 (Sanford-Burnham Center for Chemical Genomics, 2008).
Among all 200,000 compounds or so, about 65 (0.03%) were called active.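 How the source made its calls: active means over 50% inhibition of tissue-nonspecific alkaline phosphatase at 20 µM in the single-dose screen; inactive means the rest.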 Shown is part of a subset that was picked to be rich in actives.

target: Alkaline phosphatase, tissue-nonspecific isozyme (Homo sapiens) (UniProt P05186); experiment: blockers of alkaline phosphatase TNAP activity – biochemical, luminescent, high phosphate acceptor level, uHTS, primary screen (AID 1135); conditions: purified TNAP, CDP-star luminescence, 1 M DEA; at 20 µM; stronger effect = higher value;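 further: plate controls were DMSO wells for no effect and EDTA-quenched wells as full inhibition for full effect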
Sequence (P05186 whole entry, looked up): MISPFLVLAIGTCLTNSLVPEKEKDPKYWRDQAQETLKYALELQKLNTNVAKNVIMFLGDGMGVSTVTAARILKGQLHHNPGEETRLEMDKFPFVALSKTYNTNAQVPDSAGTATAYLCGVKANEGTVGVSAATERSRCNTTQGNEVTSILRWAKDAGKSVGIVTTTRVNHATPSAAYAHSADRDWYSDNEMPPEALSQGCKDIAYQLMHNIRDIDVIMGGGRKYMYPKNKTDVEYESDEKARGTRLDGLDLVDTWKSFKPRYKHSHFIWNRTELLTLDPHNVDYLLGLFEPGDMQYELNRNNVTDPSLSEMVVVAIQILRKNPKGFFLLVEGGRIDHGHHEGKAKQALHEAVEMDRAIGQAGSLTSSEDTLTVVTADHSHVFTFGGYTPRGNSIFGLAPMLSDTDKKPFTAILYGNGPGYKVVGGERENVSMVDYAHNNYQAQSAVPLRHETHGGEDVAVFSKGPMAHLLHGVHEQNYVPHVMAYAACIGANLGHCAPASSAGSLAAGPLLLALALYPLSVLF

inhibition, inactive:
CCOC(=O)c1[nH]ncc1CN1CCCC(C(=O)c2ccc(OC)cc2C)C1 (centres undefined) -5.9%
CCOC(=O)/C(=N\Nc1cc(Cl)ccc1Cl)N1CCN(C)CC1 3.4%
CCn1c(C(C)NC(=O)c2ccc(C)cc2)n[nH]c1=S (centres undefined) -0.4%
CCC(C)(C)NC(=O)CN(C(=O)CCC(=O)Nc1cc(C)ccn1)c1ccc2c(c1)OCCO2 -6%
COCCN(CCOC)S(=O)(=O)c1ccc(/C(O)=C(\C#N)c2nc3ccccc3[nH]2)cc1 -5.5%
CC(CNc1ccc([N+](=O)[O-])c2cccnc12)Nc1c([N+](=O)[O-])cc(C(F)(F)F)cc1[N+](=O)[O-] (centres undefined) 13.7%
O=C(O)c1ccccc1-c1ccccc1C(=O)NCc1cccnc1 3.5%
Cc1c(NC(=S)Nc2ccccc2)c(=O)n(-c2ccccc2)n1C 4.8%
CCCn1nc(C(=O)Nc2ccc3nc(C)sc3c2)c2ccccc2c1=O 0%
O=C(CN1CCN(c2ccc(Cl)cc2)CC1)NCc1cccs1 -1.4%
CN(CCOc1ccc(Br)cc1)CC(=O)Nc1cccc(S(=O)(=O)NC2=NCCC2)c1 -4.6%
CCOC(=O)c1c(NC(=O)C2CC=CCC2C(=O)O)sc(C)c1CC (centres undefined) 2%
O=C(Nc1ccc(N2CCN(C(=O)c3cccs3)CC2)cc1)c1cccnc1Cl -2.2%
CCCCC(CC(C)O)c1n[nH]c(=S)n1-c1ccccc1 (centres undefined) 7.9%
CCOc1ccc(NS(=O)(=O)c2cc(C)c(C)cc2C)cc1 -1.7%
CC(=O)Nc1ccc(NC(=O)C(C)OC(=O)c2ccccc2C(=O)c2ccc(Cl)c([N+](=O)[O-])c2)cc1 (centres undefined) 0.3%
O=c1oc(/C=C/c2ccccc2)nc2ccccc12 0%
CCC(C)NC(=O)c1nn(C)c(=O)c2ccccc12 (centres undefined) -4.5%
COc1ccc(C)cc1NC(=O)C(Sc1ccccc1)c1ccccc1 (centres undefined) -3%
COCCn1c(=NC(=O)c2ccccc2[N+](=O)[O-])sc2cc(S(C)(=O)=O)ccc21 3.3%
Cc1cccc(C(=O)OCC(=O)Nc2sc3c(c2C#N)CCC3)c1 5.2%
COc1ccc(NC(=S)NCCN2CCC(C)CC2)cc1 -0.4%
CC(C)Oc1ccc(Cc2n[nH]c(=S)n2Cc2ccccc2)cc1Cl -3.4%
O=C(NCc1cccs1)C(=O)NCC1OCCCN1S(=O)(=O)c1ccc(F)cc1 (centres undefined) 0.7%
O=C1CCC/C(=N\NC(=O)NC2CCCCC2)C1 3.6%
COc1ccc(OC)c(S(=O)(=O)NCCC(C)C)c1 -7.1%
O=C1OC(OC(=O)c2ccccc2Br)C(N2CCOCC2)=C1Cl (centres undefined) 4.1%
Cc1cc(C)n(-c2ccc3nncn3n2)n1 -4%
O=C(COC(=O)[C@H](Cc1ccccc1)NC(=O)c1cccs1)Nc1cc(F)ccc1F -1.2%
COc1cccc(OC)c1C(=O)OCC(=O)/C(C#N)=C(\C)N 0.2%
CCOC(=O)c1ccccc1N1C(=O)C2Sc3[nH]c(=O)sc3C(/C=C/c3ccccc3)C2C1=O (centres undefined) 4.9%
C/C(=N\NC(=S)NC(C)C)c1ccc(C(C)(C)C)cc1 0.4%
O=C(Oc1c(-c2ccco2)oc2ccccc2c1=O)c1cccnc1 -3.4%
CN(C)c1nccc(NCc2ccccc2)c1C#N 0.6%
COC(=O)c1nn(-c2cccc(Cl)c2)ccc1=O -8.9%
CC(C)c1nc2sc3c(c2c(=O)n1N)CC(C)(C)OC3 -1.5%
CC/C(O)=C1\C(=O)CC(C)(C)CC1=NCCc1nc2ccccc2[nH]1 -0.3%
Oc1c(Br)cccc1/C=N/Nc1c(F)c(F)c(F)c(F)c1F 4.6%
Cc1cc(-c2n[nH]c(=S)n2-c2ccc(C)c(C)c2)no1 -3%
Cc1ccc(C)c(NS(=O)(=O)c2ccc(OCC(=O)NCc3cccnc3)cc2)c1 3.1%
CCc1ccc(CN2C(=O)c3ccccc3C2C(=O)NCC2CCCO2)cc1 (centres undefined) 2.3%
Cc1ccc(OCc2n[nH]c(=S)n2-c2ccccc2)cc1 -3.4%
S=C(Nc1ccc(Br)cc1Cl)NC1CCN(Cc2ccccc2)CC1 -5.2%
CCOc1ccc(C(=O)NC(=S)Nc2ccc(N3CCOCC3)c(Cl)c2)cc1[N+](=O)[O-] 1.7%
CN1CCN(C(=O)N2c3ccccc3CCc3ccccc32)CC1 -5.7%
Cc1ccc(CSCC(N)C(=O)O)cc1 (centres undefined) 0.6%
Cc1cc(C(=O)COC(=O)CNC(=O)c2ccc(F)cc2)c(C)n1Cc1ccco1 1.3%
COc1cccc(N(Cc2nnc3n2CCCCC3)C(=O)Nc2ccccc2F)c1 -2.9%
CCOC(=O)C1C(c2ccc(Cl)cc2)NC(=S)NC1(O)C(F)(F)F (centres undefined) 4.4%
Cc1ccc2[nH]c(=O)c(CN(CC3COCCO3)C(=O)Nc3ccccc3C)cc2c1 (centres undefined) -4.6%
COc1ccc(OC)c(S(=O)(=O)Nc2cccc(-c3ccc4nncn4n3)c2)c1 -3.7%
c1ccc2c(NC3C4CC5CC(C4)CC3C5)nc(N3CCOCC3)nc2c1 (centres undefined) -4.8%
Cc1cccc(NC(=S)Nc2ccc(Cl)c(Cl)c2)c1 -5.2%
O=C(Nc1ccccc1C(=O)N1CCOCC1)c1ccc(Cl)cc1 -6.3%
COc1ccc(CCNC2=C(Cl)C(=O)N(Cc3ccccc3)C2=O)cc1OC 0.7%
COc1ccc(N2C(=O)CC(Sc3n[nH]c(-c4ccc(C)cc4)n3)C2=O)cc1 (centres undefined) -5.7%
O=C(O)c1ccc(N/N=C/c2ccc3ncccc3c2)cc1 0.7%
COc1ccc(CCc2nnc(CCC(=O)NCc3cnn(-c4ccccc4C)c3)o2)cc1 1.5%
Cn1cnnc1Sc1ccc(S(C)(=O)=O)cc1[N+](=O)[O-] 3.1%
